Screens (PubChem)
FAS-TE inh: blocks the thioesterase domain of human fatty acid synthase; P49327; recombinant FAS-TE, OMFH fluorogenic substrate, fluorescence endpoint; inhibition, % at 15 µM; actives 0.67% (n = 360,000); AID 602261;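 active means compounds whose normalised, plate-corrected inhibition of enzyme fluorescence in the single-dose primary screen is 50% or more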;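 further: 0% = DMSO with enzyme and 100% = substrate without enzyme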
aDG glyco act: increases alpha dystroglycan glycosylation; Pro5-aDG cells, alpha-DG glycosylation AlphaScreen (IIH6); 0% Pro5, 100% B10-LARGE cell signal; activation, % at 10 µM; actives 0.22% (n = 360,000); AID 624168;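 active means activation of at least 8% versus controls, or a plate z-score of at least 8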;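 further: Pro5 are CHO cells carrying HIG-tagged alpha-DG that lacks glycosylation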
ADAM10 inh: ADAM10 inhibition, QFRET primary screen; O14672; recombinant ADAM10, EDANS/DABCYL FRET peptide cleavage, 3 h; inhibition, % at 7 µM; actives 0.62% (n = 370,000);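 active means inhibition above a per-campaign cutoff equal to the mean of compounds falling between control-based bounds plus 3 SD, cut at about 20% in these data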;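 further: 0% = DMSO wells while the 100% control is not disclosed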
NR3A LBD binder: modulators (binders) of human NR3A ligand-binding domain; NR3A LBD differential scanning fluorimetry, Tm shift; 0% = protein alone, 100% = glycine-bound protein; Tm shift relative to glycine control, % at 25 µM; actives 2.5% (n = 340,000); AID 1259313;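 active means melting temperature shift of at least 10% of the positive control shift, at one fixed dose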
ADAM17 inh: inhibits human ADAM17; recombinant ADAM17, EDANS/DABCYL FRET peptide cleavage; AID 720648; actives 0.83% (n = 370,000); inhibition, % at 6.95 µM;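 active means inhibition above the mean of compounds lying between control limits plus 3 SD, set per campaign, cut at about 8.5% in these data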;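 further: 0% = DMSO-only wells as the low control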
Target sequence (P78536 215-824 limits assumed): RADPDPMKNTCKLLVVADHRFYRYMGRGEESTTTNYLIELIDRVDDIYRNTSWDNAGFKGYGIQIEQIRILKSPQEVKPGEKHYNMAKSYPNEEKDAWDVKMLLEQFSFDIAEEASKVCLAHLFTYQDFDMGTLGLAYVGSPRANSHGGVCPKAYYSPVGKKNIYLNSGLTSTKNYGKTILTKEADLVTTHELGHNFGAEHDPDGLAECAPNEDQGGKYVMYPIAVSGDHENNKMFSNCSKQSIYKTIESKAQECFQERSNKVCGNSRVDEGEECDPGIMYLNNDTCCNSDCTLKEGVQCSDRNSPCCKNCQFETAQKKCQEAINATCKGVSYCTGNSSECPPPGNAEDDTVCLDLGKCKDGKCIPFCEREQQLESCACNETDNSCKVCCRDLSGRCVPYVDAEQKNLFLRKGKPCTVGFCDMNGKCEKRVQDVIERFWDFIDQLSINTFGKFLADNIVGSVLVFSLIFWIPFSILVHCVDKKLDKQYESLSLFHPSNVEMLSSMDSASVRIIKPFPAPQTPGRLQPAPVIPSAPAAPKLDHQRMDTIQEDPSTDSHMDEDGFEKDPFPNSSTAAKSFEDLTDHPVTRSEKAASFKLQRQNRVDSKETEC
* marks the source's active call; other numbers are inactive results; i = inactive; . = no result given; ! = repeats disagree. Rows were chosen to be rich in hits. Some 4% of all compounds tested hit in one or more screens of this group.

SMILES	FAS-TE inh	aDG glyco act	ADAM10 inh	NR3A LBD binder	ADAM17 inh
COc1ccc(/C=N/NS(=O)(=O)c2ccccc2)cc1OC(=O)c1ccc(C)cc1	19	0	5	19*	4
COc1ccc(CCNc2ccc(C(CC(N)=O)NC(=O)c3cc(OC)ccc3OC)cc2[N+](=O)[O-])cc1 (configuration not stated)	8	0	-11	42*	1
Cc1ccccc1NS(=O)(=O)c1ccc(N2CCCC2=O)cc1	6	0	2	0	-2
COc1ccc2c(c1)[C@H]1[C@H](CO2)[C@H](c2ccccc2)[C@]2(C)C(=O)N(Cc3ccc(C)cc3)CC(=O)N12	63*	0	.	-3	.
O=C(N/N=C/c1ccccc1O)C(=O)N1CCCCCC1	7	0	-38	11*	-12
Cc1cc(Cl)ccc1OCc1nnc(-c2ccccc2C)o1	23	0	0	4	-1
COc1ccc(/C=N\NS(=O)(=O)c2ccc(C)cc2)cc1COc1ccccc1[N+](=O)[O-]	27	0	7	12*	0
N#Cc1ccc(C23OCCN2CCn2c3c3ccccc3[n+]2[O-])cc1 (configuration not stated)	-10	0	-96	0	-31
O=C(c1cccc(S(=O)(=O)N2CCN(c3ccccc3)CC2)c1)N1CCN(c2ccccc2O)CC1	10	0	1	10*	-2
O=C(COc1ccc(/C=N/NC(=O)c2ccc(O)cc2)cc1)Nc1cccc([N+](=O)[O-])c1	-3	0	-1	31*	-5
Cc1ccc(S(=O)(=O)NCC2CCCO2)cc1 (configuration not stated)	-4	0	12	-1	-2
CCn1c(=O)c(=O)[nH]c2c(=O)oc3ccc(S(=O)(=O)Nc4ccccc4)cc3c21	5	0	-3	16*	-4
Oc1cccc(C2c3[nH]c4ccccc4c3CCN2Cc2ccoc2)c1 (configuration not stated)	-1	0	-19	-1	-7
NC(=O)c1ccc(NS(=O)(=O)c2ccc3ccccc3c2)cc1	-1	0	5	12*	-1
Cc1cc2occ(CC(=O)N(C)CC(=O)Nc3c(C)cccc3C)c2cc1C	0	0	-1	-1	-2
Cc1ccc(C(=O)N/N=C\c2ccc(-c3ccc(Cl)c(Cl)c3)o2)cn1	10	0	-14	12*	-20
Cc1ccccc1NC(=S)NNc1ncc(C(F)(F)F)cc1Cl	-4	0	8	-1	2
CCO[C@H]1OC(C(=O)O)=C[C@@H](c2cn(C(C)=O)c3ccccc23)[C@@H]1CCCO	-13	0	2	13*	-1
Cc1nc(Nc2ccc(Cl)cc2Cl)sc1C(=O)Nc1ccccc1	30	1	-2	43*	1
CSC(=S)NN=C(C)c1cccc(C)n1	2	0	-7	15*	-4
NNC(=S)Nc1ccc(S(=O)(=O)N2CCOCC2)cc1	-4	0	-5	0	-6
CCc1ccccc1N(CC(=O)Nc1cccnc1)S(=O)(=O)c1ccccc1	-1	0	-1	12*	0
CC(=O)OCC1=C(C(=O)O)N2C(=O)C(NC(=O)C(C)Cn3cc(Cl)cn3)C2SC1 (configuration not stated)	-7	0	-7	0	-2
Cc1ccc(NC(=O)CSc2nc(N)c3c4c(sc3n2)CSC(C)(C)C4)cc1	35	0	2	24*	-1
Cc1c(/C=N/NC(=O)c2ccccc2O)c2ccccn2c1C(=O)c1ccc(F)cc1	14	0	-8	14*	0
SMILES	FAS-TE inh	aDG glyco act	ADAM10 inh	NR3A LBD binder	ADAM17 inh
CCc1cc2c(COC(=O)CCNS(=O)(=O)c3cccc(C(F)(F)F)c3)cc(=O)oc2cc1O	16	0	i	5	-486
CC(C)CCOC(=O)/C(=C/c1ccco1)NC(=O)/C=C/c1ccccc1	8	0	5	-4	4
Oc1ccc(C[C@H]2CNC(=S)N2CC2CCCN2C[C@H](Cc2ccc(O)cc2)N2C[C@H](Cc3ccccc3)N(CCc3ccccc3)C2=S)cc1 (some centres not stated)	-87	0	7	12*	5
Cc1cc2nc(C3CCCCC3)c(Cc3ccsc3)n2c(C)c1Br	23	0	-7	.	-2
CCN(C(=O)COC(=O)CNS(=O)(=O)c1ccccc1)c1ccccc1	-2	0	-7	-2	-4
O=c1c(Cl)c(N/N=C/c2ccc(Cl)cc2)cnn1-c1ccccc1	14	0	-30	16*	-7
CSc1ccc(NC(=O)C2(C)CCN2C(=O)c2cc(C)n(C)n2)cc1 (configuration not stated)	-3	0	-8	.	-5
CCOC(=O)C1C(=O)NC(c2ccccc2)=NC1c1ccc(OC)cc1 (configuration not stated)	-10	0	4	-2	-2
COc1cccc(C(=O)Nc2cccc(OCC(=O)c3ccccc3)c2)c1	15	1	6	-14	-3
CCOc1ccc(NC(=O)c2ccccc2NC(=O)CN(C)CC(=O)Nc2ccc(C)cc2)cc1	12	0	14	-6	6
CN(C)C(=O)c1ccc(NS(=O)(=O)c2ccc3c(c2)OCCO3)cc1	-4	0	-6	1	-2
O=C(c1ccncc1)c1ccc(NC(=O)c2cccs2)cc1	-6	0	6	0	2
Cc1ccccc1NC(=O)c1cccc(C(F)(F)F)c1	-3	0	7	0	2
O=C1C(CO)C(CO)C(CO)C1CO (configuration not stated)	-6	0	-14	-1	-2
CCOc1ccc(Nc2oc(-c3ccc(Cl)cc3)nc2C#N)cc1	5	0	-23	-5	-8
CC(=O)Nc1ccc(C(=O)Nc2ccc(S(=O)(=O)N3CCCC3)cc2)cc1	-5	0	4	8	-2
CCN(CC)S(=O)(=O)c1ccc(NC(=S)Nc2ccccc2)cc1	1	0	4	1	-2
Cc1ccc(NC(=O)CSCC(=O)O)cc1	-6	0	-5	3	-2
O=C(COc1ccccc1C(=O)O)Nc1nc2ccc([N+](=O)[O-])cc2s1	9	0	-7	14*	-4
O=C(N/N=C/c1ccc(Br)s1)Nc1ccccc1	26	0	-3	20*	0
COC(=O)c1cc(NS(=O)(=O)c2ccc(C(C)C)cc2)ccc1N1CCOCC1	5	0	-1	2	-4
CC(=O)Nc1ccc(S(=O)(=O)N2CCN(S(=O)(=O)c3ccc(NC(C)=O)cc3)CC2)cc1	-1	0	1	-1	-1
NS(=O)(=O)c1cccc(NC(=O)CSc2n[nH]c(-c3cccs3)n2)c1	-9	0	-13	0	-8
CC(=O)Nc1cccc(C(=O)/C=C/c2ccc(N(C)C)cc2)c1	-11	0	-9	18*	-1
Cc1cccc(-n2c(-c3csc(C(C)C)c3)n[nH]c2=S)c1	-2	0	7	-2	3
